An excerpt weighted towards active compounds, which were near 18% of everything screened.
IL-1B inflam inh = inflammasome signaling inhibition, IL-1 beta readout; THP-1 LPS/ATP IL-1B secretion, AlphaLISA, 16 h; hits give low values; activity change, % at 57.5 µM; actives 4.7% (n = 360,000); in the data active = activity change below about -50%; inconclusive = mostly about -30% to -49%; note: % is set by controls: 0 for no effect and ±100 for the full control effect
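Secreted IL-1B measured by AlphaLISA bead assay after 16 h compound exposure of THP-1 cells; compounds (final up to 57.5 uM) added 1 h before LPS (250 ng/mL) and ATP (1.25 mM) stimulation; lower signal means less secretion.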
DT40 TDP1 no CPT = qHTS for Inhibitors of human tyrosyl-DNA phosphodiesterase 1 (TDP1): qHTS in cells in absence of CPT; DT40 Tdp1-/- hTDP1 cells, no CPT, ATP luminescence, 48 h; Potency, µM (doses to about 46.2 µM), for the others: at the highest dose activity change, negative = growth inhibition, usual class: inhibitors; actives 15% (n = 420,000); AID 686978, 2013; note: potency is the fitted concentration of half-maximal effect; % is set by controls: 0 for no effect and ±100 for the full control effect; nearly all actives have a fitted effect of over 55% in size
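Camptothecin absent (DMSO only). Human TDP1-complemented DT40 knockout cells, 400 cells/well, 37 °C for minimum 48 hr; ATP measured via CellTiter-Glo, 30 min dark incubation, luminescence.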
HepG2 viability = HepG2 cytotoxicity, counter-screen for TGF-b inhibitors; AID 588856; HepG2 CAGA-GFP viability, ATP luminescence, 18 h; actives 0.76% (n = 410,000); Potency, µM (highest dose often 46.1 µM), inactives show at the top dose activity change, negative = cytotoxicity, usual class: cytotoxic; note: potency is the fitted concentration of half-maximal effect
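HepG2 CAGA-GFP cells (1000/well, DMEM with 1% FBS) received compound, then TGF-beta at 500 pg/mL final, and were incubated 18 hours at 37 degrees C. Viability was read by CellTiter-Glo luminescence. Media-only wells were set as complete cell-killing and DMSO as no toxicity.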
TDP1 inh = blocks human tyrosyl-DNA phosphodiesterase 1; Q9NUW8; recombinant TDP1, AlphaScreen DNA substrate cleavage; Potency, µM (series often up to 130 µM), inactives show top-dose activity change, negative = inhibition, actives largely listed as inhibitors; actives 0.28% (n = 350,000); AID 485290; note: potency is the fitted concentration of half-maximal effect; % is set by controls: 0 for no effect and ±100 for the full control effect; nearly all actives have a fitted effect of over 40% in size
Target sequence (Q9NUW8 whole entry, looked up): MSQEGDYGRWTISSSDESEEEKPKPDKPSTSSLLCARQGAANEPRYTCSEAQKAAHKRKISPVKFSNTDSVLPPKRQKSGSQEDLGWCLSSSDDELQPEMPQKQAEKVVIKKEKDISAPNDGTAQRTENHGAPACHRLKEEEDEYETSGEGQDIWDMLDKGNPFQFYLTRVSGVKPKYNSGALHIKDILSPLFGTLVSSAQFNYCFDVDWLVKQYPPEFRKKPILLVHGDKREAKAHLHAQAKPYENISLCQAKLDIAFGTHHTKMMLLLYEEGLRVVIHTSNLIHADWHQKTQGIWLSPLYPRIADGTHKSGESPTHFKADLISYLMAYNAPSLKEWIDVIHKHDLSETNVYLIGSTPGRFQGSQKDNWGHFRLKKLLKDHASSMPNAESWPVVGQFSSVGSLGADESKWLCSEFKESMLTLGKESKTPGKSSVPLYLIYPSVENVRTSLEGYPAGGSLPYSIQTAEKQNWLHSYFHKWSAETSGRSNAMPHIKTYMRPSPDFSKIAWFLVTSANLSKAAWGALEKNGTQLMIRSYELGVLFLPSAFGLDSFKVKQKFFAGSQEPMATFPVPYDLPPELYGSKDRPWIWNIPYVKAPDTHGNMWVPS
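Steps: enzyme plus compound, 15 min RT; add biotin/phosphotyrosine-FITC oligonucleotide (15 nM final), react 5 min; add donor/acceptor beads (10 ug/ml final), 10 min; read AlphaScreen. Tdp1 at 1 nM final.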
DT40 TDP1 CPT = growth inhibition of DT40 Tdp1-/-;hTDP1 cells with camptothecin (screen for TDP1 inhibitors); chicken DT40 Tdp1-/-;hTDP1 cells + 20 nM CPT, ATP luminescence, 48 h; Potency, µM (titrated, usually from 46.2 µM), for the others: top-dose activity change, negative = growth inhibition, most hits filed as inhibitors; actives 12% (n = 420,000); note: potency is the fitted concentration of half-maximal effect; % is set by controls: 0 for no effect and ±100 for the full control effect; nearly all actives have a fitted effect of over 55% in size
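Chicken DT40 Tdp1-/- cells complemented with human TDP1, 400 cells/well, exposed to compounds plus 20 nM camptothecin for at least 48 h at 37 C; viability read as ATP content by CellTiter-Glo luminescence.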
TGFb SMAD3 inh = TGF-b pathway inhibition; HepG2 CAGA-GFP TGF-b/SMAD3 reporter, GFP fluorescence, 18 h; TGF-beta stimulated, 500 pg/mL final; Potency, µM (series often up to 46.1 µM), for inactives: at the top dose activity, negative = inhibition, usual class: inhibitors; actives 1.2% (n = 410,000); AID 588855; note: potency is the fitted concentration of half-maximal effect; % is set by controls: 0 for no effect and ±100 for the full control effect; nearly all actives have a fitted effect of over 65% in size
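Inhibition was scored as loss of TGF-beta-induced (500 pg/mL final, 18 hours, 37 degrees C) GFP in HEPG2 cells carrying a CAGA-GFP reporter, in DMEM with 1% FBS. Well GFP was summed per cell; Activity was normalised to unstimulated and stimulated DMSO wells, then concentration-response fitting.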
* = called active by the depositor; ? = inconclusive; . = no result given; ! = not confirmed by another sample; [ ] = remark or other dose. Unless noted, calls come from the whole dose curve; as a rule, active = well fitted curve in the direction sought with a large enough effect; inconclusive = small, poorly fitted or top-dose-only effect, or another doubt; inactive = no such curve, though single readings can be large; an effect the other way counts as inactive or inconclusive.

SMILES | IL-1B inflam inh | DT40 TDP1 no CPT | HepG2 viability | TDP1 inh | DT40 TDP1 CPT | TGFb SMAD3 inh
COc1ccc(-c2ccc3c(c2)S(=O)(=O)c2cccc(C(=O)NCc4ccccc4Cl)c2C3=O)cc1OC | 10.7 | 14.6µM* | -29.9% | 25.1µM* | 20.6µM* | -0.3%
Cc1ccc(NC(=O)CC2SC3=NCCN3C2=O)cc1 (centres undefined) | 5.9 | ? | -26.1% | 5.5% | ? | 1.7%
Cc1c(C(=O)OCC(C)C)[nH]c2c1C(=O)CC(c1cccs1)C2 (centres undefined) | 59.6 | 3.66µM* | 6.0% | -2.3% | 2.91µM* | -8.5%
O=S(=O)(/N=S1\CC=CCN1S(=O)(=O)c1ccccc1)c1ccccc1 (centres undefined) | -86.4* | 20.6µM* | -78.2% | . | ? | ?
Cc1ccc(NS(=O)(=O)c2cc(C(=O)NCCSC3CCCCC3)ccc2C)cc1 | -57.4* | ? | -1.8% | 5.3% | ? | ?
CCOC(=O)c1cccc(NC(=O)/C=C/c2cccc([N+](=O)[O-])c2)c1 | -9.7 | ? | 1.1% | 3.9% | ? | 2.1%
Cc1cc(C)cc(NC(=O)C2CCCN(C(=O)c3cnn(-c4ccccc4)c3-n3cccc3)C2)c1 (centres undefined) | . | 18.4µM* | -21.7% | 5.1% | 18.4µM* | ?
O=C(NC1CCCC1)c1cc2nc(-c3ccco3)cc(C(F)(F)F)n2n1 | -4.3 | ? | 7.6% | 6.6% | ? | 11.8%
CN1N=C(C(=O)N=c2sc3ccccc3n2C)CCC1=O | 24.0 | -3.7% | 17.9% | . | 7.8% | -5.0%
COc1ccc(-c2nc(CNS(=O)(=O)c3ccc(C)cc3)cs2)cc1 | . | ? | -14.8% | 2.5% | ? | .
N#Cc1nc(NCCCO)nc(Nc2ccccc2)n1 | . | . | . | 5.6% | . | .
COc1cc(OC)c(/C=C/c2c3ccccc3cc[n+]2C)c(OC)c1 | . | 0.0891µM* | -21.6% | . | 0.316µM* | 10µM*
CCOC(=O)N1CCC2CC1c1cc(-c3cccc(OC)c3)ccc12 (centres undefined) | 26.3 | ? | -30.0% | . | ? | -23.0%
O=C(COC(=O)COc1ccc(Cl)cc1Cl)NC1CCCCCC1 | 5.2 | 6.9% | -3.5% | -5.5% | 5.0% | -3.0%
Cc1ccc(N(CC(=O)Nc2cccc(Cl)c2C)S(=O)(=O)c2c(C)noc2C)cc1 | . | ? | -31.2% | -4.7% | ? | ?
COc1cc(CCC(=O)OCC(=O)Nc2ccc(F)cc2F)cc(OC)c1OC | 11.8 | 0.3% | -24.3% | . | -5.0% | 1.2%
Cc1[nH]c2ccccc2c1C(=O)CN1CCN(c2ccc(Cl)cc2)CC1 | 19.8 | -28.3% | -20.9% | . | 8.5% | -20.8%
COc1ccccc1Oc1nc2ccccn2c(=O)c1/C=C(\C#N)C(=O)Nc1c(C)n(C)n(-c2ccccc2)c1=O | . | -16.7% | -20.6% | 3.6% | 4.3% | -3.8%
O=S(=O)(c1ccccc1)c1nc(-c2ccccc2Cl)oc1NCCCN1CCOCC1 | -66.9* | 23.1µM* | -16.2% | 7.9% | ? | 25.8%
COC(=O)c1sc2cccc(F)c2c1S(=O)(=O)N1CCN(c2ccccc2OC)CC1 | . | ? | -57.1% | 8.4% | ? | ?
CCN(CC)C(=O)c1cccc(-c2csc(C(C)(NC(C)=O)c3ccc(OC)cc3)n2)c1 (centres undefined) | -14.9 | 13µM* | -13.5% | . | ? | -5.3%
CCCN(CC(=O)Nc1cc(Cl)cc(Cl)c1)CC(=O)Nc1ccc(F)c(F)c1F | -97.3* | 23.1µM* | -112.1% | 2.3% | ? | ?
CCC(CC)C(=O)Nc1ccc(OCc2cc(=O)n3c4c(sc3n2)CCCC4)cc1 | . | -3.4% | -2.9% | 3.8% | -10.2% | -1.5%
CC(OC(=O)CNC(=O)c1cccs1)C(=O)Nc1ccc(S(N)(=O)=O)cc1 (centres undefined) | 2.9 | -14.1% | -36.8% | -1.7% | 1.2% | -1.7%
OC(CN1CCCCC1)CN(c1ccccc1)c1ccccc1 (centres undefined) | -18.6 | 25.9µM* | 1.0% | 5.1% | ? | -4.1%
SMILES | IL-1B inflam inh | DT40 TDP1 no CPT | HepG2 viability | TDP1 inh | DT40 TDP1 CPT | TGFb SMAD3 inh
COc1ccc(-n2c(C)nnc2SCC(=O)Nc2ccccc2F)cc1 | 15.3 | -19.9% | 3.0% | . | 9.5% | 18.1%
CCOc1ccc(OCC)c(Nc2nc3ccccc3c3nnc(C)n23)c1 | . | ? | -5.2% | 5.6% | 0.6% | ?
CC(C)c1ccc(OCC(=O)NNC(=S)NC(=O)c2ccco2)c(Br)c1 | 117.4 | ? | 3.1% | 0.5% | ? | -2.2%
Nc1nc(NC(=O)C(Cl)(Cl)Cl)nn1-c1ccccc1 | -4.9 | -18.0% | -36.6% | 0.6% | -7.3% | ?
CCc1nc2c(OCc3ccc(C(F)(F)F)cc3)cccn2c1N(C)C(=O)c1ccc(C)cc1 | -76.0* | 23.1µM* | -46.1% | . | 23.1µM* | ?
COc1ccc(C(=O)NN(C)c2nc(-c3ccccc3)nnc2C(F)(F)F)cc1 | -5.2 | 16.4µM* | 0.5% | -7.9% | ? | 15.0%
CC1(C)CC(=O)C2=C(C1)OC(N)=C(C#N)[C@@H]2c1ccccc1[N+](=O)[O-] | -12.8 | ? | -31.6% | 70.8µM* | ? | -11.0%
O=C(Nc1cccnc1)C1CCCN(c2ncnc3c2nc2n3CCCCC2)C1 (centres undefined) | 26.1 | ? | -6.1% | 6.7% | -29.7% | 11.7%
COc1ccc(C2CC(c3cccs3)=NN2S(C)(=O)=O)cc1OC (centres undefined) | -9.8 | -19.7% | -10.2% | -4.7% | 3.6% | 11.6%
Cc1ccc(C(=O)NCCSc2ccc(Cl)cc2)cc1S(=O)(=O)Nc1ccccc1 | -93.1* | ? | -35.0% | 6.0% | ? | ?
COc1ccccc1CCC(=O)Nc1ccc(OC)c(S(=O)(=O)N2CCCCC2)c1 | 5.9 | -27.5% | -13.6% | -1.8% | ? | 1.5%
COCc1cc(C)nc(OCC(=O)N/N=C/c2cc(C)n(-c3c(C)cccc3C)c2C)c1C#N | 25.3 | ? | 0.4% | 9.8% | -8.5% | 22.2%
CCOC(=O)C1CCCN(C(=O)C2CCN(c3nnc(C)c4c(C)n(-c5ccccc5)nc34)CC2)C1 (centres undefined) | . | ? | -27.2% | 8.5% | ? | ?
CCOC(=O)C1=C(CSc2nc3ccccc3s2)NC(=O)NC1c1ccc(OC)cc1 (centres undefined) | -86.0* | 18.4µM* | -52.5% | 3.9% | 20.6µM* | ?

Assay outcomes: PubChem, National Center for Advancing Translational Sciences (NCATS)
